BAZ2B inh: BAZ2B (human) inhibition. Q9UIF8. AlphaScreen BAZ2B-H3K14Ac peptide displacement. Potency, µM (top dose mostly 114 µM), without a hit: at the top dose activity change, negative = inhibition, actives largely listed as inhibitors. hit rate 4.4% among 360,000; also: % is scaled to controls: 0 for no effect and ±100 for the full control effect; nearly all actives have a fitted effect of over 60% in size
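AlphaScreen displacement of biotin-H3(5-23)K14Ac peptide (50 nM final) from BAZ2B (50 nM final) in PBS pH 7.4, 0.01% Tween-20; complex preformed 30 min RT, then compounds (top 110 uM) 30 min RT, beads 20 min dark.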
JMJD2A Tudor inh: JMJD2A Tudor domain (human) inhibition. AID 504339. AlphaScreen JMJD2A-Tudor / H3K4me3 peptide binding. hit rate 4.4% among 390,000. O75164. Potency, µM (highest dose often 114 µM), without a hit: at the top dose activity change, negative = inhibition, actives largely listed as inhibitors; also: % is scaled to controls: 0 for no effect and ±100 for the full control effect; nearly all actives have a fitted effect of over 50% in size
G9a inh: blocks human histone lysine methyltransferase G9a | Q96KQ7 | G9a H3K9 monomethylation, AlphaScreen, 2 h | Potency, µM (top dose mostly 102 µM), for the others: at the highest dose activity, negative = inhibition, hits mostly inhibitors | hit rate 8.8% among 350,000 | AID 504332; also: % is scaled to controls: 0 for no effect and ±100 for the full control effect; nearly all actives have a fitted effect of over 75% in size
Target sequence (Q96KQ7 913-1193 limits assumed): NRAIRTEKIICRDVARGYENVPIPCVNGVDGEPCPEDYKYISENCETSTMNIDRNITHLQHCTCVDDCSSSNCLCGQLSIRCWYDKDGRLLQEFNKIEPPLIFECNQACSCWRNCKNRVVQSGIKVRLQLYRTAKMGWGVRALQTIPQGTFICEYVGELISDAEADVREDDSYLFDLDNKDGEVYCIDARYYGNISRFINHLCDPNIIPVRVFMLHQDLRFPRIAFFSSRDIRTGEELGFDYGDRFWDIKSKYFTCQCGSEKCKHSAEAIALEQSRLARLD
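Enzyme 20 nM + cpd, 15 min RT; add b-H3K9 pep 500 nM / SAM 20 uM; 2 h RT; anti-H3K9me1 Ab 0.5 ug/mL + SA donor / anti-rabbit acceptor beads 20 ug/mL each, 10 min; AlphaScreen read.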
HP1b chromo inh: HP1-beta chromodomain-methylated histone interaction inhibition | Potency, µM (doses to about 114 µM), for the others: at the top dose activity change, negative = inhibition, most hits filed as inhibitors | hit rate 0.56% among 390,000 | P83916 | AlphaScreen HP1-beta / biotin-H3K9me3 peptide binding | AID 540317; also: nearly all actives have a fitted effect of over 70% in size
Target sequence (P83916 whole entry, looked up): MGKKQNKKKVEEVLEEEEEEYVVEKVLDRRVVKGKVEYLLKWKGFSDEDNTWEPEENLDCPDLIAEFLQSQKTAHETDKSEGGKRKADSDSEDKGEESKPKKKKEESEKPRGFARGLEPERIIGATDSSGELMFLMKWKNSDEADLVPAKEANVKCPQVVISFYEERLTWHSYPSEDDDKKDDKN
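AlphaScreen: HP1-beta (50 nM) preformed 30 min with biotin-H3(1-18)K9me3 peptide (50 nM) in PBS pH 7.4, 0.01% Tween-20. Compound added for 30 min at RT, then streptavidin donor/nickel chelate acceptor beads (10 ug/mL) for 30 min.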
L3MBTL1 inh: L3MBTL1 (human) inhibition; hit rate 0.66% among 230,000; AlphaScreen L3MBTL1–H3K9me1 peptide binding; Q9Y468; Potency, µM (doses to about 57.1 µM), without a hit: at the top dose activity, negative = inhibition, usual class: inhibitors; also: % is scaled to controls: 0 for no effect and ±100 for the full control effect; nearly all actives have a fitted effect of over 60% in size
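Displacement of a biotinylated histone H3(1-15) peptide monomethylated at Lys9 (75 nM) from L3MBTL1 (50 nM) was measured by AlphaScreen after a 30 min room-temperature compound incubation; cefsulodin titration served as intraplate control.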
Sfp inh: blocks B. subtilis Sfp PPTase activity | AID 1490 | Potency, µM, for the others: largest response in the series, negative = inhibition, hits mostly inhibitors | Q9F4F7 | hit rate 3.5% among 310,000 | Biochemical Sfp PPTase activity, qHTS;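 also: the enzyme is Sfp with the accession as filed and its product quenches rhodamine fluorescence; 0% = enzyme reaction without inhibitor and -100% = no enzyme wells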
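Buffer: 50 mM Hepes-Na pH 7.6, 10 mM MgCl2, 0.01% Nonidet P-40, 0.01% BSA. Enzyme 15 nM, pre-exposed to compound 15 min; substrates then added and fluorescence change tracked over 30 min.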
The depositor's hits bear a star; ? = inconclusive; . = no result shown; ! = not confirmed by another sample; [ ] = remark or other dose. Most compounds without a hit are left out; they make up all but 12% or so of the library. Calls follow the shape of the dose curve; as a rule, active = well fitted curve in the direction sought with a large enough effect; inconclusive = small, poorly fitted or top-dose-only effect, or another doubt; inactive = no such curve, though single readings can be large; an effect the other way counts as inactive or inconclusive. Potency is read from the fitted curve at half-maximal effect.

SMILES	BAZ2B inh	JMJD2A Tudor inh	G9a inh	HP1b chromo inh	L3MBTL1 inh	Sfp inh
O=C(O)c1ccc(/C=N/Nc2ncc(C(F)(F)F)cc2Cl)cc1	-17.3%	-12.7%	31.6µM*	31.8%	8.9%	28.2µM*
CCCN(CC1CC1)C(=S)NC(=O)c1ccc(S(=O)(=O)N2CCOCC2)cc1	.	-19.9%	28.2µM*	8.7%	-17.0%	-12.7%
O=C(C[n+]1cc(Br)cc2ccccc21)c1ccccc1	?	?	44.7µM*	7.6%	-0.3%	-7.1%
COc1cc(OC)cc(-c2c(-c3cccs3)c3cc(-c4ccc(N(C)C)nc4)ccc3n2C)c1	56.2µM*	?	3.1%[0.501 µM]	14.1%	-2.2%	.
CCc1cc(=O)oc2cc3occ(C)c3cc12	-6.4%	-12.2%	-1.8%[59 µM]	16.2%	4.9%	-0.7%
COc1nc(OC)nc(N2CCC(C(=O)NCc3ccco3)CC2)n1	5.1%	-3.0%	2.7%[12.7 µM]	17.1%	0.5%	13.3%
CCOc1ccc(N=C2Sc3nc4ccc(C)cc4cc3CN2CCOC)cc1	?	-18.5%	?	12.5%	.	?
O=C1NN(c2ccc(Br)cc2)C(=O)/C1=C\c1ccc(O)cc1O	?	?	.	?	-9.6%	13.6%
C=CCn1c(SCC(=O)NCc2ccc3c(c2)OCO3)nnc1-c1cccnc1	-5.3%	-6.5%	6.2%	10.7%	.	13.6%
O=[N+]([O-])c1cccc2c(S(=O)(=O)N3CCCCC3)cccc12	70.8µM*	?	56.2µM*	?	.	-3.0%
Cc1cc(SCC(=O)O)nc2ccccc12	22.7%	-7.1%	11.3%	6.3%	13.4%	-7.4%
COc1cccc(NC(=O)Cn2cc(C(=O)c3ccco3)c3ccccc32)c1	-0.3%	-6.2%	2.0%[59 µM]	35.1%	.	.
Nc1ccc(Nc2ccc([N+](=O)[O-])cc2[N+](=O)[O-])cc1	28.2µM*	?	44.7µM*	?	.	-0.2%
O=C1C2C3C=CC(CC3)C2C(=O)N1c1ccc([N+](=O)[O-])cc1 (stereo not given)	-3.6%	-5.6%	31.6µM*	19.2%	2.2%	5.4%
Nc1nccnc1C(=O)OCC(=O)NNC(=O)c1ccccc1	-38.2%	-13.8%	?	44.2%	.	11.6%
COc1ccc(S(=O)(=O)Nc2c(C)nc3nc(C)[nH]n3c2=O)cc1	11.0%	-4.9%	-19.7%	5.3%	.	11.1%
COc1ccccc1NC(=O)CSc1nnc(Cc2ccccc2)o1	2.1%	-19.7%	14.1µM*	6.8%	.	8.5%
Cc1ccc(C(=O)Nc2ccccc2C(=O)NC(Cc2ccccc2)C(=O)O)cc1 (stereo not given)	?	-8.3%[11.4 µM]	-3.3%[59 µM]	29.3%	11.2%	-6.2%
O=C(Cn1c(=O)c2cccn2c2ccc(F)cc21)NCCCN1CCN(c2ccccc2F)CC1	-31.2%	-20.3%	44.7µM*	25.3%	.	14.8%
CCOC(=O)c1ccccc1NC(=O)COC(=O)CN1C(=O)C2CC=CCC2C1=O (stereo not given)	-23.2%	-6.2%	17.2%	38.8%	.	-6.3%
CN(O)/C=N/C(=S)Nc1ccc(Cl)cc1Cl	?	-22.0%	3.55µM*	9.1%	0.2%	?
CCOc1cc2[nH]c(=S)n(Cc3ccc(C(=O)NCCN(CC)CC)cc3)c(=O)c2cc1OCC	-19.5%	?	35.5µM*	15.2%	.	-7.4%
Cc1cccc(-c2nn(-c3ccccc3)cc2C(=O)N(C)CC(=O)Nc2ccc(N3CCOCC3)cc2)c1	?	-21.4%	7.94µM*	3.3%	-0.3%	.
CN(CC(=O)Nc1ccc(F)cc1)C(=O)CSc1nccn1C	-3.9%	2.7%	50.1µM*	24.6%	3.7%	.
c1ccc(CSc2nnc3c4ccccc4c4ccccc4c3n2)cc1	?	.	?	.	.	4.7%
SMILES	BAZ2B inh	JMJD2A Tudor inh	G9a inh	HP1b chromo inh	L3MBTL1 inh	Sfp inh
O=C(CCCOc1ccccc1)N1CCN(S(=O)(=O)c2ccc(Cl)cc2)CC1	-3.3%	-1.4%	-6.0%[59 µM]	25.0%	30.7%	.
CCc1ccc(NC(=O)CC2C(=O)OCCN2CC)cc1 (stereo not given)	-11.8%	-16.0%	1.78µM*	27.0%	.	.
CC(=O)Nc1ccc(C=NNc2ccc(S(=O)(=O)Nc3ccccc3C(=O)O)cc2[N+](=O)[O-])cc1	.	50.1µM*	.	?	?	.
Cc1cc(C=O)c(C)n1-c1ccc(N2CCCC2)c([N+](=O)[O-])c1	-35.3%	?	?	?	-29.8%	0.4%
CCOc1ccccc1N(CC(=O)NCc1ccco1)C(=O)CCC(=O)Nc1nccs1	-31.5%	-12.7%	1.9%	19.6%	.	11.4%
Cc1ccc(N(NC(=O)C(O)(c2ccccc2)c2ccccc2)C(=O)CCl)cc1	-2.4%	-6.2%	?	37.5%	-7.0%	-29.5%
COc1cc(/C=N/Nc2ccc(Cl)nn2)cc(OC)c1O	-12.2%	-21.0%	15.8µM*	?	.	50.1µM*
COc1cc(C=NNc2ccc(S(=O)(=O)Nc3ccccc3C(=O)O)cc2[N+](=O)[O-])ccc1O	.	25.1µM*	.	?	?	.
Cc1noc(C)c1NC(=O)N(C)C[C@H]1Oc2ccc(NC(=O)Nc3ccccc3)cc2C(=O)N([C@H](C)CO)C[C@@H]1C	.	-17.8%	.	21.3%	1.6%	.
CSc1nc2n(n1)C(c1ccccn1)C1=C(CC(C)(C)CC1=O)N2 (stereo not given)	?	-14.9%	-30.2%	0.7%	.	-3.3%
COc1cccc(-n2c(SCc3ccc(F)cc3)nc3c([nH]c4ccccc43)c2=O)c1	-2.1%	-31.3%	0.7%[59 µM]	18.7%[57 µM]	.	.
Cc1ccc(C2=CSC3=NNC4(CCCCC4)NN23)cc1	?	44.7µM*	?	-28.5%	6.2%	-6.2%
Cc1cc(C)cc(OCC(=O)Nc2ccc(N3CCCCC3)cc2)c1	-34.2%	-29.7%	-5.2%[2.33 µM]	?	-0.4%	.
CC1=C(C(=O)N2CCOCC2)C(c2c(C)cc(C)cc2C)NC(=S)N1 (stereo not given)	-0.8%	-11.9%	-43.6%	31.2%	6.7%	-2.9%
CCOC(=O)c1ccc(NC(=S)Nc2ccc(Br)cc2N)cc1	.	?	.	-6.9%	.	.
N#Cc1ccc(C23CC4(C2)[C@H](CN(Cc2cccnc2)[C@@H]4c2ccccc2)C3c2ccc(C(F)(F)F)cc2)cc1 (stereo not given in full)	.	.	.	.	.	-1.0%
CCN(CC)CCNC(=O)c1ccc2c(=O)n(C3CCCC3)c(=S)[nH]c2c1	?	-35.6%	20µM*	3.9%	0.1%	-15.5%

Bioassay records as filed in PubChem BioAssay.
